According to the supplement of paper PMC11732987, “Enantioselective OTUD7B fragment discovery through chemoproteomics screening and high-throughput optimisation” (Communications Chemistry, 2025):

How the values were obtained:
Assay in all cases: log2 ratio of Biotin-Ahx-Ub-VS probe labelling (fragment/DMSO); higher = less target engagement (more negative = stronger competition), active = hit call of the paper (q ≤ 0.05, log2 ratio ≤ -1)
Conditions in all cases: compound concentration: 200 uM; treatment time: 3 h
[1] = target: T1, USP42 (UniProt Q9H9J4)
T1 sequence (whole entry): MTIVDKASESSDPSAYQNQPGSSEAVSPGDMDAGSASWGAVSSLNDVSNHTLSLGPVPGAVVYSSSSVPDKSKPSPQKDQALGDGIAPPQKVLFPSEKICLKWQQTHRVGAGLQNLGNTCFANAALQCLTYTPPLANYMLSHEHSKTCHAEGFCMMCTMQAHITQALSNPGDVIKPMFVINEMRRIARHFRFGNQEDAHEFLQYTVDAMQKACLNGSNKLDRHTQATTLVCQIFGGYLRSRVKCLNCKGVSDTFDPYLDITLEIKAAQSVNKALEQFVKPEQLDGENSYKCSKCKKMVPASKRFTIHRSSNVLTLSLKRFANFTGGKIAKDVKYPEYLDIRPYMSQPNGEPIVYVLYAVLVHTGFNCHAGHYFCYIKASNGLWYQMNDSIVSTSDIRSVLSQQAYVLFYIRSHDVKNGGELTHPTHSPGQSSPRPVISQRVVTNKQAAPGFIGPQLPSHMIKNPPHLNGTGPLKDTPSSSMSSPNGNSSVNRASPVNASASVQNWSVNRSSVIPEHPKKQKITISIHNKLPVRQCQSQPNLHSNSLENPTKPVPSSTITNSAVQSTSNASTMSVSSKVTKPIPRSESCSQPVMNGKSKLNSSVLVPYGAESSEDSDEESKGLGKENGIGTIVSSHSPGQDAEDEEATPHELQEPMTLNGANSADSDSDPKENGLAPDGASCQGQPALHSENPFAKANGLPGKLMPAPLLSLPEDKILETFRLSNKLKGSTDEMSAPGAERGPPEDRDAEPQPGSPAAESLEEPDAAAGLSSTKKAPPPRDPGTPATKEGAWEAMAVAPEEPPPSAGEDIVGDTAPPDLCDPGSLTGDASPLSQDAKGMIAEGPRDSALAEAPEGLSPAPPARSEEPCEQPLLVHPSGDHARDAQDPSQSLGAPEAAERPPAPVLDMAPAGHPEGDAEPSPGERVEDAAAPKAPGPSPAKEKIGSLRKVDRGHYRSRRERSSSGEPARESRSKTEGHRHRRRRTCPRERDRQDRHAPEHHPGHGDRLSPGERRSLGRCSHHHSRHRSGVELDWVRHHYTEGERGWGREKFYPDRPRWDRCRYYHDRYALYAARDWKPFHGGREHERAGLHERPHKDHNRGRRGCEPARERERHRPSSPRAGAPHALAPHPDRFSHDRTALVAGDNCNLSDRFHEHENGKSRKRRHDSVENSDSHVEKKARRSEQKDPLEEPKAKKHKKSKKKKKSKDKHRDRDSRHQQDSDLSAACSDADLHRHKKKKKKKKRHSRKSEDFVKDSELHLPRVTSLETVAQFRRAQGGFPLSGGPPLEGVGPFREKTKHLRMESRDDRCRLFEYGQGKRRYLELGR
Method in brief: (§1)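 Labelled DUBs from HEK293T lysate were NeutrAvidin-enriched, digested with LysC and trypsin, and run by diaPASEF LC-MS/MS. Before that, each 495 µg sample in Tris/CHAPS/IGEPAL buffer with protease inhibitors was treated in triplicate with fragment at 200 µM or vehicle for 3 h, then with Biotin-Ahx-Ub-VS at 0.5 µM final for 1 h. Values are average log2 ratios of fragment over vehicle by unpaired t-test, based on global-median-normalised Spectronaut label-free quantities from proteins with ≥2 unique peptides.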

[2] = target: USP46 (UniProt P62068)
Method in brief: as §1

[3] = target: T2, USP47 (UniProt Q96K76)
T2 sequence (whole entry): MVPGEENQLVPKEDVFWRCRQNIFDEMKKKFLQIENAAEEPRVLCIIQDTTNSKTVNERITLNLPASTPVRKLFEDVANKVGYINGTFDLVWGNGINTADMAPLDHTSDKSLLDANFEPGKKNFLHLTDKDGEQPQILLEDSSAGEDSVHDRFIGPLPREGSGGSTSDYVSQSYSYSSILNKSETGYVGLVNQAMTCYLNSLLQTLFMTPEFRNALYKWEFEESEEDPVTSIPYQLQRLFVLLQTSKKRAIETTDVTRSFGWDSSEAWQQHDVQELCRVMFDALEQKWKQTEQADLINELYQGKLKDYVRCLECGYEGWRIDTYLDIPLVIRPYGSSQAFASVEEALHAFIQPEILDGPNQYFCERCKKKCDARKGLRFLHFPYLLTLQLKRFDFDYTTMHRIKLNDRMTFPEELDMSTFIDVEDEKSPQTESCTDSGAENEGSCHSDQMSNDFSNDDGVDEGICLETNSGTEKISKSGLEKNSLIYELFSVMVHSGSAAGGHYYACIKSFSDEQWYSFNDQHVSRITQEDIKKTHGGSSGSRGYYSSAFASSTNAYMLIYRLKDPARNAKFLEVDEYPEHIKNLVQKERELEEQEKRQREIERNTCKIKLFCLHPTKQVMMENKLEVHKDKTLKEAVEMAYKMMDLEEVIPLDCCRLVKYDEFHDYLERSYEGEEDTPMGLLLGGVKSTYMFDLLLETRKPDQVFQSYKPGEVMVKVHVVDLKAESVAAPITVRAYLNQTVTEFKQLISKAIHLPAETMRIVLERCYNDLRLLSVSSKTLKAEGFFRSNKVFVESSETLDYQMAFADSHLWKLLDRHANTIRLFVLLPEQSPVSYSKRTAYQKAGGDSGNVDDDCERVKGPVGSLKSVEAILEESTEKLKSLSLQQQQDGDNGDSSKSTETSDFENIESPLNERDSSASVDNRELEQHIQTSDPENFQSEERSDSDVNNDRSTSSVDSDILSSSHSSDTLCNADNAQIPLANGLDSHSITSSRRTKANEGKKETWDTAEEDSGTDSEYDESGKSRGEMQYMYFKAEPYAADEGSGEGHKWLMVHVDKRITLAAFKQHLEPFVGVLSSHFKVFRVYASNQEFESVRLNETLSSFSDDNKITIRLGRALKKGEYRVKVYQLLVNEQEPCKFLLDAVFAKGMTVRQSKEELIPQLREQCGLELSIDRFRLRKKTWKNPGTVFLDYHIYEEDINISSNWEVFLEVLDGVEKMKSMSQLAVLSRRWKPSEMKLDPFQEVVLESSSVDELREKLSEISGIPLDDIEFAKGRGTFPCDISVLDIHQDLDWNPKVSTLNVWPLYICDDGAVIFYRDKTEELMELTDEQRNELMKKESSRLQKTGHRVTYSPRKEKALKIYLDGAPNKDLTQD
Method in brief: as §1

[4] = target: T3, USP48 (UniProt Q86UV5)
T3 sequence (whole entry): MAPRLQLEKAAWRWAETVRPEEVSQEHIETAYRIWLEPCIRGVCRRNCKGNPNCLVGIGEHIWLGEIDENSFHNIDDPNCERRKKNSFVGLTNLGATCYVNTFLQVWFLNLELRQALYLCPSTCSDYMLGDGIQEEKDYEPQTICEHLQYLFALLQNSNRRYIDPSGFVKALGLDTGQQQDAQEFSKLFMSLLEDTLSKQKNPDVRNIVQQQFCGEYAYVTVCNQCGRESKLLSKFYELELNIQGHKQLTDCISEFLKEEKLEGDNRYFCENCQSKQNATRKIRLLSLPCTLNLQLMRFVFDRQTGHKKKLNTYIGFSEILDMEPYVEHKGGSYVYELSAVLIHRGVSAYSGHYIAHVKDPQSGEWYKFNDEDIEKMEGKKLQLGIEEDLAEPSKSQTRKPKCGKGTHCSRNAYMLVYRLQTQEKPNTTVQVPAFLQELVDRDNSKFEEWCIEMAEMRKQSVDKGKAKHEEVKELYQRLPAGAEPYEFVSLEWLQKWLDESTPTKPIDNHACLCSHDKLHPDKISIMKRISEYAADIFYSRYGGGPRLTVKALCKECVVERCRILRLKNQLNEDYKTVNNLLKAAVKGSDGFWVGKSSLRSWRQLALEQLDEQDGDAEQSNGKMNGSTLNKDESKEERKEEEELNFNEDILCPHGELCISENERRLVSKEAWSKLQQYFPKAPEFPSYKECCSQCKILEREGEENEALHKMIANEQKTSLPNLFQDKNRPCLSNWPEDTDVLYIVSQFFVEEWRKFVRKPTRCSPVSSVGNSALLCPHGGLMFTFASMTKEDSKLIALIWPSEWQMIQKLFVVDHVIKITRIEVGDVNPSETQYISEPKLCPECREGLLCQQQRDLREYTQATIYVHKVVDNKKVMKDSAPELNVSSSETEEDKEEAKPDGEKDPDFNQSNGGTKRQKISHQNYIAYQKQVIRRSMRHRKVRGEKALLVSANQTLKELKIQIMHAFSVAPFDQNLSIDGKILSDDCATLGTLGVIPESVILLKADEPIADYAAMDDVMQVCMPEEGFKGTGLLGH
Method in brief: as §1

[5] = target: T4, USP5 (UniProt P45974)
T4 sequence (whole entry): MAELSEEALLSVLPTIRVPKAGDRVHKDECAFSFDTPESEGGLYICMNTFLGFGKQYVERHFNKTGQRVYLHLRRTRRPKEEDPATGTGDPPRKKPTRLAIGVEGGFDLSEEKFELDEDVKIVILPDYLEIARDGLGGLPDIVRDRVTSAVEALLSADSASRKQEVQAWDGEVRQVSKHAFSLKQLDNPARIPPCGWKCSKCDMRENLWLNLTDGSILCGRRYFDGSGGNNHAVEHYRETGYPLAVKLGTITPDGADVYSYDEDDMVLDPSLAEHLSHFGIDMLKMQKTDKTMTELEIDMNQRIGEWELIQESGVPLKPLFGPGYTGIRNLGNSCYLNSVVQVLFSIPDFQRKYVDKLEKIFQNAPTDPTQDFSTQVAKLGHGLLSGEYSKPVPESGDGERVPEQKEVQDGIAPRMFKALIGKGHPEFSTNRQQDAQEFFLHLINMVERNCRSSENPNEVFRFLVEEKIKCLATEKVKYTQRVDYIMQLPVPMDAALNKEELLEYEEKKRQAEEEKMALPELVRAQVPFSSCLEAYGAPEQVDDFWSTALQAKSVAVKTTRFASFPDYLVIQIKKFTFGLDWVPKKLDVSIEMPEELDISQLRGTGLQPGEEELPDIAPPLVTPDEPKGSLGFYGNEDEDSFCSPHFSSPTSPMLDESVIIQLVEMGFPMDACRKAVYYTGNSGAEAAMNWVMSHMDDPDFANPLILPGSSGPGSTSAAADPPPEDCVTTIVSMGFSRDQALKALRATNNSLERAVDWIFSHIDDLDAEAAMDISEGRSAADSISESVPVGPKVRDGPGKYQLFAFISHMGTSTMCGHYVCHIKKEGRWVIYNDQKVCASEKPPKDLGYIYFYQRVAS
Method in brief: as §1

[6] = target: USP54 (UniProt Q70EL1)
Method in brief: as §1

[7] = target: USP7 (UniProt Q93009)
Method in brief: as §1

[8] = target: T5, USP8 (UniProt P40818)
T5 sequence (whole entry): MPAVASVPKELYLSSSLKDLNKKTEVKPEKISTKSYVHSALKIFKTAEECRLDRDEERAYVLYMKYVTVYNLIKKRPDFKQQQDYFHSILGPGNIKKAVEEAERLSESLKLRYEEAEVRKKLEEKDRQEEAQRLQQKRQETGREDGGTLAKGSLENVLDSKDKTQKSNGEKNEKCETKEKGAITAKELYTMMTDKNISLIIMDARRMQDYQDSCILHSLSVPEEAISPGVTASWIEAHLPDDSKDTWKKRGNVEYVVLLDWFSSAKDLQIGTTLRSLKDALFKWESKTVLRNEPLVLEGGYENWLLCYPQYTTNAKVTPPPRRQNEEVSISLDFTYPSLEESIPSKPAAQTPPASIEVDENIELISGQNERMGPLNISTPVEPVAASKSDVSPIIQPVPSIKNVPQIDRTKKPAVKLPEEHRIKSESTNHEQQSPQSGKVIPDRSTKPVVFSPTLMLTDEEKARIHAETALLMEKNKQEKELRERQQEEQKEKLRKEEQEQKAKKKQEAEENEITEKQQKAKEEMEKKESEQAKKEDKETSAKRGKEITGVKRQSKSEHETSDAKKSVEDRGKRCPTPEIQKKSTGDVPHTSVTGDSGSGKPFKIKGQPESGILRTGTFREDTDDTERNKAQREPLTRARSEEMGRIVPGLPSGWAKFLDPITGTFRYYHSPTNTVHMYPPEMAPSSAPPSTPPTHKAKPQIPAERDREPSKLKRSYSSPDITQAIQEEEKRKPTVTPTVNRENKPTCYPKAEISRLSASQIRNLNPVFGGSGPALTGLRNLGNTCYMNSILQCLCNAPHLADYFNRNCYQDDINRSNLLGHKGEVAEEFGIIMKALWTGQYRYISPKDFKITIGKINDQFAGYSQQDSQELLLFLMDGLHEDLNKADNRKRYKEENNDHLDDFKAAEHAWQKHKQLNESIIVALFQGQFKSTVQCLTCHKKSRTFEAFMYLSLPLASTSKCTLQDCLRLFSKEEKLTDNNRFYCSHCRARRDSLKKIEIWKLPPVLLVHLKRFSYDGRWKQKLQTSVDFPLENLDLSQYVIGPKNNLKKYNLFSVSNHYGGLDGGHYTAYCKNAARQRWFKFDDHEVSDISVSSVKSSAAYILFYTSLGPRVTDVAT
Method in brief: as §1

[9] = target: USP9X (UniProt Q93008)
Method in brief: as §1

[10] = target: UniProt O00487
Method in brief: as §1

Measured: log2 ratio of Biotin-Ahx-Ub-VS probe labelling

USP46, sequence (P62068 whole entry): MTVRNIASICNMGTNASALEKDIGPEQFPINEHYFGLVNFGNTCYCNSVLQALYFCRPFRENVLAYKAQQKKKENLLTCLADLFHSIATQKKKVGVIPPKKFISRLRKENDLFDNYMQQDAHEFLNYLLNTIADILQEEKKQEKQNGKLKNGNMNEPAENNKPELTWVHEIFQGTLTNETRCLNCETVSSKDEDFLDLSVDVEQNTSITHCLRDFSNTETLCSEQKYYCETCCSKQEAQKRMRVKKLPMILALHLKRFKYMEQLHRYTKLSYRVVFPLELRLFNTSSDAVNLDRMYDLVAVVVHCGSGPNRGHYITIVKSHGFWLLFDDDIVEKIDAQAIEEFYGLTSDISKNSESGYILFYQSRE
UniProt O00487, sequence (O00487 whole entry): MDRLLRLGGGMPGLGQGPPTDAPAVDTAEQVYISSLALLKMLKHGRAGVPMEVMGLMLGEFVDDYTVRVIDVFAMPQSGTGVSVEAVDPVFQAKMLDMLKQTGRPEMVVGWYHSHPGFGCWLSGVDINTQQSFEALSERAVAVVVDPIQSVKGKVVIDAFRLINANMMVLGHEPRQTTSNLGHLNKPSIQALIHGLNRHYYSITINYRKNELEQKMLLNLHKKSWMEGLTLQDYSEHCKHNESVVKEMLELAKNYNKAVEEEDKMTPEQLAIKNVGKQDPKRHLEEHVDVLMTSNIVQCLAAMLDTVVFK
USP9X, sequence (Q93008 whole entry): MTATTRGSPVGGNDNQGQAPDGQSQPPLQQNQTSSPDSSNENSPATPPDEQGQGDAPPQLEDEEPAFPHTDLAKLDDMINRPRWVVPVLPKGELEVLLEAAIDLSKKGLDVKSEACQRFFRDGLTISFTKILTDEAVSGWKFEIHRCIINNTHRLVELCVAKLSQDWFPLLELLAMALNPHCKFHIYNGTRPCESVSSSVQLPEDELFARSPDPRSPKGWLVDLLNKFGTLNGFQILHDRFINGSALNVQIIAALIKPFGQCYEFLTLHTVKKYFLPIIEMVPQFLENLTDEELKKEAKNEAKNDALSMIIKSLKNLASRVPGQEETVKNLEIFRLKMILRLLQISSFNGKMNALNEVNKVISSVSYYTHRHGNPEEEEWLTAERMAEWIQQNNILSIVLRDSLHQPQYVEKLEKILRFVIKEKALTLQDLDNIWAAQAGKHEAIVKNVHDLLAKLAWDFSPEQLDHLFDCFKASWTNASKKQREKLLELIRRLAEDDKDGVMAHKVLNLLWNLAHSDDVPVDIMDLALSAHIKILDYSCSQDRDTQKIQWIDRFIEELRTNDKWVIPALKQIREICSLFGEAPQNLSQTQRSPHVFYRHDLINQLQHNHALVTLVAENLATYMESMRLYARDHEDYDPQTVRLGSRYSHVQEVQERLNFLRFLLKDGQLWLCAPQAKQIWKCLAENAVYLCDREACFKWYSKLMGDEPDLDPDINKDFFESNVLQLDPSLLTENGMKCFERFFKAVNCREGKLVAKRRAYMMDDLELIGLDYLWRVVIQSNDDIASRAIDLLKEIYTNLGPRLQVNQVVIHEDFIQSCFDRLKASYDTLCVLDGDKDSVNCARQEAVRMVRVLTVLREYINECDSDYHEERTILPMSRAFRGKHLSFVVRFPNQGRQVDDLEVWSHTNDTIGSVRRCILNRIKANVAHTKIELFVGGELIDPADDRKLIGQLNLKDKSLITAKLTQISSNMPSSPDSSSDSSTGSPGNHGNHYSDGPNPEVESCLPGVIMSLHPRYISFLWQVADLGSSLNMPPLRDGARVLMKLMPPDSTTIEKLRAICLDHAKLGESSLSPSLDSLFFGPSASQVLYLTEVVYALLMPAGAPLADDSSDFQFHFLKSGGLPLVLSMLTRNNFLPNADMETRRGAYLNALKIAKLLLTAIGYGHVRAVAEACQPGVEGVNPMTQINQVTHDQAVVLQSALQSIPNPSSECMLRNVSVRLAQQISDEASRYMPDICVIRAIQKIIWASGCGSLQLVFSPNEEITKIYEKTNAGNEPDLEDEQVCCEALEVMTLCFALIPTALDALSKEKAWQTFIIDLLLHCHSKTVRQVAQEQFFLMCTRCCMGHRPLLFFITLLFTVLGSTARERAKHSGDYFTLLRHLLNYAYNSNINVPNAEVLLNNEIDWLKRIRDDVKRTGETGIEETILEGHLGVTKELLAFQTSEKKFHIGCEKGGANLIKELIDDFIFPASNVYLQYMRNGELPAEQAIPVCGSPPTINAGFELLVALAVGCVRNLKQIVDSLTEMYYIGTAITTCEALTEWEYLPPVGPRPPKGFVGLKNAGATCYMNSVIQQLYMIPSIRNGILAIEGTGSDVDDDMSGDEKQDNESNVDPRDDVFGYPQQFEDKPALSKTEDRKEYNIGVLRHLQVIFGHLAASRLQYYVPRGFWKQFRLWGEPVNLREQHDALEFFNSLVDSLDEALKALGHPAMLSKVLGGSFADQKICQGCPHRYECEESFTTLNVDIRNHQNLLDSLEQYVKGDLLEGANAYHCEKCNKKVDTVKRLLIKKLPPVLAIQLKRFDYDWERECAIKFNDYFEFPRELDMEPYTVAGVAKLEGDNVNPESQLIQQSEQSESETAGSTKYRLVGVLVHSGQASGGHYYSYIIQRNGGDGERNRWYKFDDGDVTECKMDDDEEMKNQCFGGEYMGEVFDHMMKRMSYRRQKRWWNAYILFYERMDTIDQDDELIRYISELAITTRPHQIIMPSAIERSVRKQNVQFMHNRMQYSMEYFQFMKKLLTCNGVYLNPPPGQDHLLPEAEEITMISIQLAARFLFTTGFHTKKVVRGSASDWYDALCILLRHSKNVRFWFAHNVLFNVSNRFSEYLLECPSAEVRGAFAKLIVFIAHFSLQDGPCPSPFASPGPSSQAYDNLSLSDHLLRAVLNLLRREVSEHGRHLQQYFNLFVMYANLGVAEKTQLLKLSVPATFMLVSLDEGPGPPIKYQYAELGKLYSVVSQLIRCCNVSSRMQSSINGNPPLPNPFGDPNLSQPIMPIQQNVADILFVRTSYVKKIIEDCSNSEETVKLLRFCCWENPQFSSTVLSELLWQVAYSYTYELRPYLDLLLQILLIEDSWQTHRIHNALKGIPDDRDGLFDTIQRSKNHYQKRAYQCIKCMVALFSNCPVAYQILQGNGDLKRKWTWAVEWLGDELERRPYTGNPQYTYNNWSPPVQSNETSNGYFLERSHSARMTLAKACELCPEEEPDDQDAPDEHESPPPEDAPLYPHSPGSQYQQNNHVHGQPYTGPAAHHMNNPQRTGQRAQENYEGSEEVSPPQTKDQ
USP7, sequence (Q93009 whole entry, looked up): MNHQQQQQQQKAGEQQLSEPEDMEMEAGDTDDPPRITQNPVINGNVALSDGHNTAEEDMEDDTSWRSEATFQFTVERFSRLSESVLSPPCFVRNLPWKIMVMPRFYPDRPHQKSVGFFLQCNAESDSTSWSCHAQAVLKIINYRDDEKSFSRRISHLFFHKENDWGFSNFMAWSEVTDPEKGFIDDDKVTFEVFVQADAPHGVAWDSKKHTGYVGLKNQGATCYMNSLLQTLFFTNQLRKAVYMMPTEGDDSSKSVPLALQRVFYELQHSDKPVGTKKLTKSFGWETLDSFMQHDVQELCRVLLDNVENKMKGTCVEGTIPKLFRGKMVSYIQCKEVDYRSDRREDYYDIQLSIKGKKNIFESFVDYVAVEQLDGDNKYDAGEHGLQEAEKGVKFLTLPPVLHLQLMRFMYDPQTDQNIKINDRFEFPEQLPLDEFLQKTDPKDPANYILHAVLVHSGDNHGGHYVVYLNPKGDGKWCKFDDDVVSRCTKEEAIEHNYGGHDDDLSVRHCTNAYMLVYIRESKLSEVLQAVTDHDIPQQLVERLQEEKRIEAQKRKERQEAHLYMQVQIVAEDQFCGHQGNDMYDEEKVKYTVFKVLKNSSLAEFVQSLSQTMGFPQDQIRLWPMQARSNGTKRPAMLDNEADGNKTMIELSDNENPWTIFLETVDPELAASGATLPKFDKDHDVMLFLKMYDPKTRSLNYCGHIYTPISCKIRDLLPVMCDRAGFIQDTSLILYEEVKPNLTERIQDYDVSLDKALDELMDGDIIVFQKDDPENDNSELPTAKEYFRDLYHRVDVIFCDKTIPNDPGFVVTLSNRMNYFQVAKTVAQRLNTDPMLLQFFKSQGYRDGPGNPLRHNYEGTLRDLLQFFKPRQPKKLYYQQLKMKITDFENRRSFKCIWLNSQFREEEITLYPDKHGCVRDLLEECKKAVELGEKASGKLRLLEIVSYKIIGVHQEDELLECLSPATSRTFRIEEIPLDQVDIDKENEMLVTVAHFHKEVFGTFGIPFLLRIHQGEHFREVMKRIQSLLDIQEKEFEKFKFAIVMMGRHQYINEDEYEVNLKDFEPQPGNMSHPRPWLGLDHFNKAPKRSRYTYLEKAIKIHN

Cc1ccc(C)c(Oc2ccc(CNC(=O)CCl)cn2)c1.Cl
inactive: [1] -0.119 | [2] 0.00613 | [3] -0.424 | [4] -0.619 | [5] -0.165 | [6] 0.136 | [7] -0.376 | [8] -0.519 | [9] -0.677 | [10] -0.0677
